Reference: the supplement of paper PMC10849652
The full data set covers some 7,900 targets. This sample favours those with a hit. About 0.6% of all pairs of compound and target were hits.

Columns and labels:
Experiment in all cases: log2 fold change, soluble protein after heating vs DMSO (PISA); higher = thermal stabilisation; K562 cells, 10 uM, 30 min; active = over 0.2 and 3.5 SD of the protein, either way, in both replicates (recomputed)
bafetinib = compound: Cc1ccc(NC(=O)c2ccc(CN3CC[C@H](N(C)C)C3)c(C(F)(F)F)c2)cc1Nc1nccc(-c2cncnc2)n1 [bafetinib]
Outline: (§1)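 Soluble protein was defined as the supernatant after 21,000xg for 90 min. It came from K562 cells at 2×10^6 cells/mL given 10 μM compound for 30 min, heated in aliquots for 3 min across 48°C-58°C, pooled, and extracted in PBS with 0.5% NP-40 at 4°C, and was quantified by TMTpro 16plex LC-MS/MS with equalised channel sums. Thermal stability against control samples, from duplicates, is reported as log2 fold change.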

[1] = compound: Cc1cccc(CC(=O)N2CCc3c2ccc(-c2cn(C)c4ncnc(N)c24)c3F)n1
Outline: as §1

nilotinib = compound: Cc1cn(-c2cc(NC(=O)c3ccc(C)c(Nc4nccc(-c5cccnc5)n4)c3)cc(C(F)(F)F)c2)cn1 [nilotinib]
Outline: as §1

[2] = compound: Cc1nc(Nc2n[nH]c3c2CN(C(=O)N[C@H](CN(C)C)c2ccccc2)C3(C)C)c2sccc2n1
Outline: as §1

dasatinib = compound: Cc1nc(Nc2ncc(C(=O)Nc3c(C)cccc3Cl)s2)cc(N2CCN(CCO)CC2)n1 [dasatinib]
Outline: as §1

[3] = compound: Cc1ncc(-c2ccnc(Nc3ccc(S(C)(=O)=O)cc3)n2)n1C(C)C
Outline: as §1

[4] = compound: Cn1cc(-c2ccc3c(c2)CCN3C(=O)Cc2cccc(C(F)(F)F)c2)c2c(N)ncnc21
Outline: as §1

[5] = compound: Cn1cc(-c2ccc3nnc(C(F)(F)c4ccc5ncccc5c4)n3n2)cn1
Outline: as §1

tipifarnib = compound: Cn1cncc1[C@@](N)(c1ccc(Cl)cc1)c1ccc2c(c1)c(-c1cccc(Cl)c1)cc(=O)n2C [tipifarnib]
Outline: as §1

mubritinib = compound: FC(F)(F)c1ccc(/C=C/c2nc(COc3ccc(CCCCn4ccnn4)cc3)co2)cc1 [mubritinib]
Outline: as §1

Measured: log2 fold change

MINK1 (UniProt Q8N4C8)
inactive: bafetinib -0.031 | [1] -0.04 | nilotinib -0.025 | [2] -0.062 | [3] -0.09 | [4] 0.02 | [5] -0.042 | tipifarnib 0.018 | mubritinib 0.014
active: dasatinib -0.222

NQO1 (UniProt P15559)
UniProt P15559, sequence (P15559 whole entry, looked up): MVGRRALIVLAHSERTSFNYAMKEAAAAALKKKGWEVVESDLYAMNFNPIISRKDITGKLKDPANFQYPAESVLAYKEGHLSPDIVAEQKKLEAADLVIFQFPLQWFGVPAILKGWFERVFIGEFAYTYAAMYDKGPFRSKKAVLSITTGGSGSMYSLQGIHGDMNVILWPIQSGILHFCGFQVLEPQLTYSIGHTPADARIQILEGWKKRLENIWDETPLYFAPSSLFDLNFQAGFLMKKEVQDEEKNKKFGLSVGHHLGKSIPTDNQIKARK
active: [1] 0.365 | [5] 0.291
inactive: bafetinib 0.025 | nilotinib -0.001 | [2] 0.003 | dasatinib -0.033 | [3] -0.022 | [4] 0.049 | tipifarnib -0.089 | mubritinib 0.025

NUP107 (UniProt P57740)
inactive: bafetinib -0.013 | nilotinib -0.027 | [2] -0.012 | dasatinib -0.12 | [3] -0.145 | [4] -0.077 | [5] -0.008 | tipifarnib -0.026 | mubritinib -0.036
active: [1] 0.716

NASP (UniProt P49321)
inactive: bafetinib -0.036 | [1] 0.011 | nilotinib -0.013 | [2] -0.032 | dasatinib -0.027 | [3] 0 | [4] -0.02 | [5] 0.009 | tipifarnib -0.026 | mubritinib 0.026

NRDC isoform 2 (UniProt O43847)
inactive: bafetinib 0.022 | [1] 0.072 | nilotinib -0.019 | [2] -0.023 | dasatinib -0.133 | [3] 0.011 | [4] -0.01 | [5] -0.044 | tipifarnib -0.129 | mubritinib 0.088

MTFR1L (UniProt Q9H019)
UniProt Q9H019, sequence (Q9H019 whole entry, looked up): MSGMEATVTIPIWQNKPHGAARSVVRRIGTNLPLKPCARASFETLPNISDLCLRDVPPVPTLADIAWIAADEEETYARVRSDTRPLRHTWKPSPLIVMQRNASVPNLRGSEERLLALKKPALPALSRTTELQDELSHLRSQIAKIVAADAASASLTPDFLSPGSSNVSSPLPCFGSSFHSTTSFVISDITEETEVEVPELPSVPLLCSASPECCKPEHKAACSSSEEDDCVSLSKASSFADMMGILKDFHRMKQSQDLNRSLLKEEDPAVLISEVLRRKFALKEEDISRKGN
inactive: bafetinib -0.1 | [1] 0.305 | nilotinib 0.014 | [2] -0.32 | dasatinib -0.167 | [3] -0.038 | [4] 0.07 | [5] 0.001 | tipifarnib -0.062

NUDT21 (UniProt O43809)
UniProt O43809, sequence (O43809 whole entry, looked up): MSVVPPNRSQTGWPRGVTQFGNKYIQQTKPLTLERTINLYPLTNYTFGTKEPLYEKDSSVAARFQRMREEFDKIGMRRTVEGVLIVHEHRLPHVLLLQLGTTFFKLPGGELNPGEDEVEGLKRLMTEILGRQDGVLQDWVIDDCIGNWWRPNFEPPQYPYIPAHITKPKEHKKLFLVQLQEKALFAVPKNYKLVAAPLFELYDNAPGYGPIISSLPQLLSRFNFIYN
inactive: bafetinib 0.074 | [1] -0.071 | nilotinib 0.033 | dasatinib 0.031 | [3] 0.051 | [4] 0.029 | [5] -0.039 | tipifarnib -0.007 | mubritinib -0.008
active: [2] -0.798

OXA1L (UniProt Q15070)
inactive: bafetinib -0.152 | [1] -0.032 | nilotinib 0.013 | [2] -0.019 | dasatinib -0.01 | [3] -0.029 | [4] 0.013 | [5] 0.038 | tipifarnib 0.004 | mubritinib 0.003

NDUFS7 (UniProt O75251)
inactive: bafetinib -0.047 | [1] 0.06 | nilotinib -0.03 | [2] 0.021 | dasatinib 0.01 | [3] -0.007 | [4] 0.034 | [5] 0.036 | tipifarnib -0.035 | mubritinib 0.095

NEDD4 isoform 4 (UniProt P46934)
UniProt P46934, sequence (P46934 whole entry, looked up): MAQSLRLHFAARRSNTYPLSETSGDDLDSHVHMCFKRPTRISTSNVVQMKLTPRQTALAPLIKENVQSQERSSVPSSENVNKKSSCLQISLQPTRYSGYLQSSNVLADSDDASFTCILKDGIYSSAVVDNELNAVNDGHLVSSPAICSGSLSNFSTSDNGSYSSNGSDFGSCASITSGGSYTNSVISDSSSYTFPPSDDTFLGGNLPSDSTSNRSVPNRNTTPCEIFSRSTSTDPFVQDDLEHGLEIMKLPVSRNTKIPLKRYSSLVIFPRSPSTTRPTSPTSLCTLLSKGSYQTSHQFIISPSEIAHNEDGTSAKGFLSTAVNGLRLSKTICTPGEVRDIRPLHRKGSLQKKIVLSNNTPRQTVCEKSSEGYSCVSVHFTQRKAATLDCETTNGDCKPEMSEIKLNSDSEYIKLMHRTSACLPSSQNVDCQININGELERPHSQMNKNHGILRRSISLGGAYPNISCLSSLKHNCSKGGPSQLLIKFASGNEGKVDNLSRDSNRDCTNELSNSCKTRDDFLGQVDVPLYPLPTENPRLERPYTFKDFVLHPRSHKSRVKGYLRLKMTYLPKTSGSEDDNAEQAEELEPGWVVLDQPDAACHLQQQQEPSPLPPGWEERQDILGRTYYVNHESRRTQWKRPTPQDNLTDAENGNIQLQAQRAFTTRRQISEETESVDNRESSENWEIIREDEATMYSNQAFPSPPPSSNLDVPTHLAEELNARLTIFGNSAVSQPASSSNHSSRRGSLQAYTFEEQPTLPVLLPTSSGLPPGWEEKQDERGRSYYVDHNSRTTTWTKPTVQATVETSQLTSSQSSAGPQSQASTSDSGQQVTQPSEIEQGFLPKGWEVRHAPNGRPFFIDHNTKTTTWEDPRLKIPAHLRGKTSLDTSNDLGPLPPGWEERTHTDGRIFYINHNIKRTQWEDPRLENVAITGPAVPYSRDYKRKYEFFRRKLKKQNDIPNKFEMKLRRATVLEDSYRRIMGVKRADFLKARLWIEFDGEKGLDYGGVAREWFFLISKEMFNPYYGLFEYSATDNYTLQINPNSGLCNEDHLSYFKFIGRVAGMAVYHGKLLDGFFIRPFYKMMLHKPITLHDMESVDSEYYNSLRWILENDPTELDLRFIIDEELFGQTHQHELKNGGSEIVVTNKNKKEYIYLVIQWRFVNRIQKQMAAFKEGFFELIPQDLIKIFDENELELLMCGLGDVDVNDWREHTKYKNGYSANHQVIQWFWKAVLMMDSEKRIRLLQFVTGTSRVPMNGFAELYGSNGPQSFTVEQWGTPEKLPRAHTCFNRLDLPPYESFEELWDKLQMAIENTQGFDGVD
inactive: bafetinib -0.067 | [1] 0.054 | nilotinib -0.047 | [2] -0.083 | dasatinib -0.068 | [3] 0.052 | [4] -0.016 | [5] 0.027 | tipifarnib -0.024 | mubritinib 0.008

MRPS24 (UniProt Q96EL2)
inactive: bafetinib 0.283 | [1] 0.183 | nilotinib -0.195 | [2] 0.057 | dasatinib -0.024 | [3] 0.028 | [4] -0.141 | [5] 0.008 | tipifarnib -0.035 | mubritinib 0.186

NUDT16 (UniProt Q96DE0)
UniProt Q96DE0, sequence (Q96DE0 whole entry, looked up): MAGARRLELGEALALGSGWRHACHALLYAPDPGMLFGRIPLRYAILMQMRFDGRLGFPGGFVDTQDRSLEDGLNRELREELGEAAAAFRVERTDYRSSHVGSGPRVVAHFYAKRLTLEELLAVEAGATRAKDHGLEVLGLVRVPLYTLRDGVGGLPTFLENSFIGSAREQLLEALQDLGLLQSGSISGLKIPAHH
inactive: bafetinib -0.044 | [1] -0.035 | nilotinib 0 | [2] 0.015 | dasatinib 0.058 | [3] -0.049 | [4] 0.107 | [5] 0.019 | tipifarnib -0.02 | mubritinib 0.049

MTHFS (UniProt P49914)
inactive: bafetinib 0.074 | [1] 0.014 | nilotinib 0.154 | [2] 0.045 | dasatinib -0.094 | [3] 0.003 | [4] 0.032 | [5] -0.008 | tipifarnib 0.001 | mubritinib 0.045

MUL1 (UniProt Q969V5)
UniProt Q969V5, sequence (Q969V5 whole entry, looked up): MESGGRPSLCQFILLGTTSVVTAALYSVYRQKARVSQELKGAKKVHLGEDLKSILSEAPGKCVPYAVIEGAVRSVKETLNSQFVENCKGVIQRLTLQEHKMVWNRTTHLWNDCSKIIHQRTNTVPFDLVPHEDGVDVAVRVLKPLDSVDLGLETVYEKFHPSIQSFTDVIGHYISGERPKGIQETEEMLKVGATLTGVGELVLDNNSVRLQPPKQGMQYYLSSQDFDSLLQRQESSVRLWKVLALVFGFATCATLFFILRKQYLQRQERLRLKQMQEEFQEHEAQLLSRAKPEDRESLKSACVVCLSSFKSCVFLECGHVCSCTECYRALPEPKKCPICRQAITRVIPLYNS
inactive: bafetinib -0.018 | [1] 0.042 | nilotinib 0.004 | [2] 0.044 | dasatinib 0.011 | [3] -0.059 | [4] 0.036 | [5] 0.016 | tipifarnib -0.037 | mubritinib -0.023

NFATC2 (UniProt Q13469)
active: [3] -0.445
inactive: bafetinib 0.006 | [1] 0.066 | nilotinib -0.135 | [2] -0.341 | dasatinib -0.213 | [4] -0.025 | [5] -0.075 | tipifarnib -0.029 | mubritinib -0.124

NBN (UniProt O60934)
inactive: bafetinib -0.021 | [1] 0.031 | nilotinib 0.018 | [2] -0.198 | dasatinib -0.171 | [3] 0.048 | [4] 0.031 | [5] 0.064 | tipifarnib -0.016 | mubritinib 0.131

MXRA7 (UniProt P84157)
UniProt P84157, sequence (P84157 whole entry, looked up): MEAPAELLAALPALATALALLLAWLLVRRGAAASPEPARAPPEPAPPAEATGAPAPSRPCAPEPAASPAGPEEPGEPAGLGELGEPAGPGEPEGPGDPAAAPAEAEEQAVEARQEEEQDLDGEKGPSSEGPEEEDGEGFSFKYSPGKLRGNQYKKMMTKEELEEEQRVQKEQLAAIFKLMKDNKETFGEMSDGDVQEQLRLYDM
inactive: bafetinib -0.074 | [1] -0.075 | nilotinib -0.02 | [2] -0.057 | dasatinib 0.042 | [3] 0.057 | [4] 0.03 | [5] -0.042 | tipifarnib 0.018 | mubritinib 0.002

OTUD6B (UniProt Q8N6M0)
UniProt Q8N6M0, sequence (Q8N6M0 whole entry, looked up): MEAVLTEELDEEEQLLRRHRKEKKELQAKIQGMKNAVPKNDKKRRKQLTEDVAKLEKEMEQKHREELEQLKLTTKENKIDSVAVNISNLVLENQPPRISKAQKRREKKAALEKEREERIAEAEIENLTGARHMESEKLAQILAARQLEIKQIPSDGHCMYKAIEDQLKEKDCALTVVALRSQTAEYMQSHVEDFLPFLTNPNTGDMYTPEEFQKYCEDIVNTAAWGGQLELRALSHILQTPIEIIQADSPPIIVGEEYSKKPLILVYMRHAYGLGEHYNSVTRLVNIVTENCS
inactive: bafetinib -0.014 | [1] 0.105 | nilotinib -0.114 | [2] -0.067 | dasatinib -0.142 | [3] -0.031 | [4] 0.044 | [5] 0.067 | tipifarnib -0.039 | mubritinib -0.02

MSH2 (UniProt P43246)
inactive: bafetinib 0 | [1] 0.04 | nilotinib -0.003 | [2] -0.103 | dasatinib -0.038 | [3] 0.034 | [4] 0.024 | [5] 0.035 | tipifarnib -0.063 | mubritinib 0.156

NOLC1 isoform 2 (UniProt Q14978)
UniProt Q14978, sequence (Q14978 whole entry, looked up): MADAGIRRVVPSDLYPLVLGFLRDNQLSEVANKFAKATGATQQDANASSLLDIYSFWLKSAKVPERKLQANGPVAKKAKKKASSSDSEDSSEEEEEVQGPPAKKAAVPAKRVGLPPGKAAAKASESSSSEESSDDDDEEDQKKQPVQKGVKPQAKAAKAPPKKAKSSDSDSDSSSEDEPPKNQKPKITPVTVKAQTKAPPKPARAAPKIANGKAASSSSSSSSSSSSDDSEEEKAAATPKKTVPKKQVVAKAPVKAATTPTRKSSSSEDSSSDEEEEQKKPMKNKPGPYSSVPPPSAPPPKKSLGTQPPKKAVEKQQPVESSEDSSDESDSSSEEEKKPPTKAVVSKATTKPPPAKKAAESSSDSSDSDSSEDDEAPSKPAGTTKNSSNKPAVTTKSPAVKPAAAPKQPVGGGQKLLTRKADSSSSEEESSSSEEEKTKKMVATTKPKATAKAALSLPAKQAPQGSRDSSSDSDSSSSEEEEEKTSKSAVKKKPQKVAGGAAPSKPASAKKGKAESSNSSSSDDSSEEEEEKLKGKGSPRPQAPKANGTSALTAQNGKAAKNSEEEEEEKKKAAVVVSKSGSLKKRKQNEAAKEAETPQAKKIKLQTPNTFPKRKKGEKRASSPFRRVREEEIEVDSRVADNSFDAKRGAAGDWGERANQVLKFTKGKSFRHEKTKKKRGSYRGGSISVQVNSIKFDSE
inactive: bafetinib 0.105 | [1] -0.031 | nilotinib 0.1 | [2] -0.1 | dasatinib 0.145 | [4] -0.013 | [5] 0.02 | tipifarnib 0.027 | mubritinib -0.031
active: [3] -0.376

MRPS22 (UniProt P82650)
inactive: bafetinib 0.233 | [1] 0.137 | nilotinib -0.21 | [2] 0.044 | dasatinib -0.024 | [3] 0.012 | [4] 0.003 | [5] 0.017 | tipifarnib -0.11 | mubritinib 0.15

NNT (UniProt Q13423)
inactive: bafetinib -0.02 | [1] 0.056 | nilotinib -0.005 | [2] -0.006 | dasatinib -0.02 | [3] -0.018 | [4] 0.071 | [5] 0.037 | tipifarnib -0.034 | mubritinib 0.021

NUP85 (UniProt Q9BW27)
UniProt Q9BW27, sequence (Q9BW27 whole entry, looked up): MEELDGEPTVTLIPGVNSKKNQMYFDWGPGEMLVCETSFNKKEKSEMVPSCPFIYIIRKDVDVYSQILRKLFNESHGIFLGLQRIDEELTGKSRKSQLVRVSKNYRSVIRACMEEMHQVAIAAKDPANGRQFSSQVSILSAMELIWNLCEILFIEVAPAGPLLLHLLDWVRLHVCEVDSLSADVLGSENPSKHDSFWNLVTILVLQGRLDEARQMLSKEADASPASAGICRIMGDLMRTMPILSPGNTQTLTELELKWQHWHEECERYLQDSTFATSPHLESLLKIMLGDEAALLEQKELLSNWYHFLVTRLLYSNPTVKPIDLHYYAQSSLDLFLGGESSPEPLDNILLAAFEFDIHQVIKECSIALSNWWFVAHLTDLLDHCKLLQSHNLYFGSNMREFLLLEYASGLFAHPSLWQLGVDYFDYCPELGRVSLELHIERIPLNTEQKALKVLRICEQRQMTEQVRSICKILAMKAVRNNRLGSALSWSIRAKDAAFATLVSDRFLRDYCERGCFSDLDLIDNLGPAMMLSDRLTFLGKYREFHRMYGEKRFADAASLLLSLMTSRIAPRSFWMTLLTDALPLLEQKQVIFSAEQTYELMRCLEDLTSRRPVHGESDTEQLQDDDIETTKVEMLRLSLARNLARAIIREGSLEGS
inactive: bafetinib -0.088 | [1] 0.02 | nilotinib -0.027 | [2] -0.115 | dasatinib -0.068 | [3] -0.013 | [4] -0.009 | [5] -0.002 | tipifarnib -0.031 | mubritinib 0.026

NEU1 (UniProt Q99519)
inactive: bafetinib -0.212 | [1] 0.171 | nilotinib -0.051 | [2] -0.009 | dasatinib 0.019 | [3] -0.147 | [4] -0.04 | [5] 0.01 | tipifarnib 0.072 | mubritinib -0.031

NOP53 (UniProt Q9NZM5)
inactive: bafetinib 0.189 | [1] 0.059 | nilotinib 0.039 | [2] 0.217 | dasatinib 0.147 | [3] 0.027 | [4] -0.339 | [5] -0.178 | tipifarnib 0.161 | mubritinib -0.202

NUMA1 (UniProt Q14980)
inactive: bafetinib 0.121 | [1] 0.005 | nilotinib 0.031 | [2] -0.22 | dasatinib 0.019 | [3] -0.013 | [4] -0.194 | [5] -0.031 | tipifarnib 0.086 | mubritinib -0.043

P4HA2 (UniProt O15460)
inactive: bafetinib 0.012 | [1] -0.007 | nilotinib 0.056 | [2] 0.04 | dasatinib -0.057 | [3] -0.008 | [4] -0.102 | [5] -0.02 | tipifarnib 0.007 | mubritinib -0.059

MRPS33 (UniProt Q9Y291)
inactive: bafetinib 0.123 | [1] 0.125 | nilotinib -0.129 | [2] 0.064 | dasatinib 0.031 | [3] -0.04 | [4] -0.033 | [5] 0.028 | tipifarnib -0.003 | mubritinib 0.106

MORF4L2 (UniProt Q15014)
UniProt Q15014, sequence (Q15014 whole entry, looked up): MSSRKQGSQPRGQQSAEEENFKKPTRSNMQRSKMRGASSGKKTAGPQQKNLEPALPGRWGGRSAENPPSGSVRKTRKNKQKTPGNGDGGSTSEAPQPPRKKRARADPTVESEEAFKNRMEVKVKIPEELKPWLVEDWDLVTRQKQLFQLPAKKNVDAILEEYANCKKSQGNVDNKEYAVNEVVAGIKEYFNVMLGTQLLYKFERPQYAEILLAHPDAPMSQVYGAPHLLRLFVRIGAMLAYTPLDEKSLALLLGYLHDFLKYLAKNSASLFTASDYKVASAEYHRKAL
inactive: bafetinib 0.026 | [1] -0.055 | nilotinib 0.009 | [2] 0.01 | dasatinib 0.045 | [3] -0.005 | [4] -0.087 | [5] -0.131 | tipifarnib 0.059 | mubritinib -0.076

NHLRC2 (UniProt Q8NBF2)
inactive: bafetinib -0.141 | [1] 0.002 | nilotinib -0.05 | [2] -0.004 | dasatinib -0.052 | [3] -0.001 | [4] 0.042 | [5] 0.006 | tipifarnib -0.024 | mubritinib 0.058
